Screening data: PubChem, National Center for Advancing Translational Sciences (NCATS)
ELG1 DNA repair – qHTS screen for small molecules that inhibit ELG1-dependent DNA repair in human embryonic kidney (HEK293T) cells expressing luciferase-tagged ELG1; AID 504467, 2011; HEK293T ELG1-luciferase reporter, luminescence, 16 h; DNA damage induced by 5-fluorouridine; Potency, µM (highest dose often 46.1 µM), for the others: top-dose activity change, negative = inhibition, actives largely listed as inhibitors; 330,000 compounds, 2.3% hits; also: potency is read from the fitted curve at half-maximal effect; % is scaled to controls: 0 for no effect and ±100 for the full control effect; nearly all actives have a fitted effect of over 55% in size
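Luminescence from the luciferase reporter, measured 30 min after ONE-Glo reagent at room temperature, was the read-out. Beforehand, 2,000 cells per well were exposed for 16 hr at 37 °C to 5-fluorouridine together with compound or vehicle.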
Nrf2 activator – qHTS of Nrf2 Activators; 410,000 compounds, 0.31% hits; AREc32 ARE-luciferase reporter (MCF7-derived line), luminescence, 24 h; Potency, µM (highest dose often 46.1 µM), for the others: top-dose activation, actives largely listed as activators; AID 624171, 2012; also: potency is read from the fitted curve at half-maximal effect; % of control where 0% means no effect; nearly all actives have a fitted effect of over 65% in size
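Cells of the AREc32 ARE-luciferase line are plated in OPTI-MEM containing 5% FBS and left overnight at 37 deg C. Compounds are pinned in, incubation continues 24 hr, and firefly luciferase signal is then measured.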
BRCA1 expr up – qHTS Assay to Identify Small Molecule Activators of BRCA1 Expression. MCF7-BRCA1-FFLuc reporter, luminescence, 48 h; response scale: scaled: vehicle 0%, 10 µM genistein 100%. Potency, µM (titrated, usually from 46.1 µM), inactives show at the highest dose activation, hits mostly activators. 380,000 compounds, 1.1% hits. AID 624202, 2012; also: potency is read from the fitted curve at half-maximal effect; nearly all actives have a fitted effect of over 80% in size
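48 h compound treatment of MCF7-BRCA1-FFLuc cells (phenol-red free MEM, 37 °C), then 15 min with luciferase substrate and luminescence imaging.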
IL2 activator – qHTS of IL-2 Activators | IL-2 activation reporter assay, cell-based qHTS; stimulated with anti-CD3/CD4/CD28 beads; in transgenic mouse T cells | activation, % (series mostly up to about 46 µM) | 360,000 compounds, 0.065% hits | AID 652025, 2013; in the data active = activation above about 50%; inconclusive = mostly about 30% to 49%; also: 0% is about no effect
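Unstimulated transgenic mouse T cells, 750 per well, received compound and, after 60 minutes, anti-CD3/anti-CD4 bead plus anti-CD28 stimulation. EGFP and DsRed were quantified after 18 hours.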
Starred values were filed as active, the others as inactive; ? = inconclusive; · = no result shown; [ ] = remark or other dose. Shown are actives, neighbours in structure and some others; about 3.1% of the full set was active somewhere. Unless noted, calls follow the shape of the dose curve; as a rule, active = well fitted curve in the direction sought with a large enough effect; inconclusive = small, poorly fitted or top-dose-only effect, or another doubt; inactive = no such curve, though single readings can be large; an effect the other way counts as inactive or inconclusive.

SMILES | ELG1 DNA repair | Nrf2 activator | BRCA1 expr up | IL2 activator
O=C(NC(=S)Nc1ccccc1Br)c1ccco1 | ? | 14.1µM* | 12.6µM* | 0.0
CN(CC(=O)Nc1cccc(F)c1)C(=O)c1cn(-c2ccccc2)nc1-c1ccccc1 | 18.6% | 3.8% | -9.0% | 1.1
CCc1cccc(NC(=O)Nc2cccs2)c1 | ? | 26.0% | 11.2µM* | -0.2
CS(=O)(=O)N1CCN(c2ccccc2NC(=O)c2cc3ccccc3o2)CC1 | 20.6µM* | 5.4% | -38.2% | -1.9
COc1ccc(N2CCN(C(CNC(=O)C(=O)NCCc3ccccc3)c3cccnc3)CC2)cc1 (configuration not stated) | · | -0.8% | · | ·
Cn1c(CCNC(=O)c2ccco2)nc2cc(NC(=O)c3ccco3)ccc21 | ? | 6.6% | 8.91µM* | 1.2
CC1Cc2nc(SCC(=O)N3CCN(c4ccccc4)CC3)n(C)c(=O)c2S1 (configuration not stated) | -22.6% | -0.2% | -6.1% | -1.6
COC(=O)c1c(NC(=O)/C=C/c2ccco2)sc2c1CCC2 | 12.3% | 1.41µM* | -58.1% | 12.7
O=C(Nc1ccc(NC(=O)c2cccs2)cc1)c1cccs1 | ? | 0.2% | 24.5% | 0.9
CCOc1cc(N2CCOCC2)c(OCC)cc1NC(=O)c1ccccc1C | -22.3% | 0.2% | -31.6% | 0.0
COc1cc(-c2cc(C(=O)Nc3ccc(S(N)(=O)=O)cc3)c3ccccc3n2)cc(OC)c1OC | ? | 2.3% | -50.0% | 0.3
Cc1cc(C)nc(-n2nc(C)c(Sc3ccc(F)cc3)c2N)n1 | ? | 0.4% | 7.08µM* | -0.5
CCn1c(SCC(=O)N2CCN(c3ccccc3)CC2)nc2c(c1=O)SC(C)C2 (configuration not stated) | 23.1µM* | -0.6% | -16.4% | -2.3
COc1ccc(Nc2cc(C)c3cc(NC(=O)c4cc(OC)cc(OC)c4)ccc3n2)cc1 | · | 6.7% | -64.2% | ·
Cc1cc(N2CCCCC2)nc2ccc(NC(=O)/C=C/c3ccccc3OC(C)C)cc12 | · | 2.6% | · | ·
CCOC(=O)c1cc(C(=O)NCc2ccc(Cl)cc2Cl)nn1C | ? | 0.2% | 0.5% | 0.7
CCc1ccccc1NC(=O)CN(c1cc(C(F)(F)F)ccc1Cl)S(=O)(=O)c1ccccc1 | · | 3.0% | -53.6% | ·
COc1cccc(N2CCN(C(=O)Cn3ncc4c(=O)oc5ccccc5c43)CC2)c1 | · | -0.7% | -11.4% | ·
O=C(NC(=S)Nc1cc(Cl)ccc1Cl)c1ccco1 | · | 11.2µM* | 0.0% | -2.0
CCOC(=O)c1c(S(=O)(=O)N2CCC(C(=O)Nc3cccc(C)n3)CC2)c(C)n(C)c1C | · | -0.5% | · | ·
CCOC(=O)c1sc2nc(C)nc(NCc3ccccc3)c2c1C | 23.1µM* | 5.2% | -1.6% | -0.5
O=C(O)c1ccc(/C=N/Nc2nc3ccccc3[nH]2)cc1 | 16.3% | 0.1% | 0.0% | -1.4
CC(=O)Nc1cnc(-c2ccccc2C(C)=O)cn1 | · | 4.4% | 4.0% | 0.8
O=C(NCCc1ccccc1)c1cnc2sc(N3CCCCCC3)nn2c1=O | · | 1.1% | · | ·
COc1ccc(NC(=O)c2cccc(N3CCCS3(=O)=O)c2)c(OC)c1 | · | 3.6% | · | ·
SMILES | ELG1 DNA repair | Nrf2 activator | BRCA1 expr up | IL2 activator
COc1ccccc1NC(=O)Cn1cnc2sc(C(=O)Nc3cc(OC)c(OC)c(OC)c3)c(C)c2c1=O | 8.2µM* | 3.3% | -52.4% | -1.3
O=C(N/N=C/c1ccc(N2CCOCC2)cc1)c1ccncc1 | 13.4% | 3.4% | -24.9% | 0.1
Cc1cc(C)c2c(=O)c3c(oc2c1)C(=O)N(Cc1ccc(F)cc1)C3c1cccc(O)c1 (configuration not stated) | · | 0.7% | · | ·
CCN(CC)c1nc(OCCNC(=O)Nc2ccccc2)nc(N(CC)CC)n1 | 18.4µM* | 0.3% | -57.0% | 0.7
COc1ccc2c(=O)c3ccccc3oc2c1 | ? | ? | ? | 0.6
CCCCCn1c(N2CCC(Cc3ccccc3)CC2)nc2c1c(=O)[nH]c(=O)n2C | · | -0.6% | -62.3% | -3.6
COc1ccc(NC(=O)c2oc3ccccc3c2NC(=O)Cc2coc3cc(C)ccc23)cc1 | · | 3.2% | · | ·
CCn1ccc(C(=O)Nc2ccc(Cl)cn2)n1 | ? | 5.0% | 2.51µM* | -2.3
Cc1[nH]c2ccccc2c1C(=O)C(=O)Nc1ccc2c(c1)OCCO2 | ? | 0.5% | 10µM* | -2.5
Cc1ccc(S(=O)(=O)Nc2cc(Cl)c3oc4c(c3c2)CCCC4)cc1 | · | -3.7% | · | ·
CCC(Oc1ccc(F)cc1)C(=O)Nc1nc(-c2ccc(F)cc2)ns1 (configuration not stated) | · | -0.9% | · | ·
COc1ccc(NC(=O)c2ccco2)cc1NC(=O)COc1ccccc1Cl | · | 3.7% | · | ·
COc1ccc(-n2c(C)cc(/C=C3\SC(=O)NC3=O)c2C)cc1 | ? | 5.7% | 11.2µM* | -2.8
COc1cccc(/C=C/C(=O)c2ccc[nH]2)c1 | ? | 15.8µM* | 7.94µM* | 2.1
O=C(CS(=O)(=O)c1ccccc1)Nc1ccc(Cl)cn1 | 27.4% | -0.3% | 26.6% | -1.9
CCOC(=O)Cc1csc(/N=C/c2c(O)n(-c3ccccc3C(F)(F)F)c(=O)c3ccccc23)n1 | 13µM* | -0.8% | -16.4% | 16.4
O=C(c1ccc(CSCc2ccccc2F)o1)N1CCN(c2ccc(N3CCOCC3)nn2)CC1 | 18.4µM* | 4.9% | 0.0% | 0.2
NC(c1csc(Nc2ccc(C(=O)NCCO)cc2)n1)C1CCCCC1 (configuration not stated) | · | 0.6%[9.22 µM] | 0.4% | 2.0
COc1cccc(/C=C2\SC(=O)N(CC(=O)NC3CCS(=O)(=O)C3)C2=O)c1 (configuration not stated) | 8.2% | 8.8% | -2.1% | -2.9
Cc1cccc(N2CCN(C(=O)C3CCN(S(=O)(=O)c4cccs4)CC3)CC2)c1C | · | -1.1% | · | ·
CCc1ccc(CN(C)C(=O)c2cc(COc3ccc(OC)cc3Cl)on2)nc1 | ? | 2.5% | 8.91µM* | -3.9
O=C(Nc1cc2c(cc1Br)OCCO2)c1cccs1 | ? | 12.6µM* | 61.0% | 12.9
Cc1ccc(Nc2nc(N)c([N+](=O)[O-])c(N3CCOCC3)n2)cc1C | 13µM* | 6.7% | -34.9% | -3.1
CCOc1ccccc1NC(=O)c1c(NC(=O)c2cccc(C)c2)sc2c1CCC2 | · | 1.0% | · | ·
Cc1c(C(=O)N2CCc3ccccc3C2)oc2ccc(S(=O)(=O)N3CCCCCC3)cc12 | 16.4µM* | -0.4% | -66.0% | -4.6
SMILES | ELG1 DNA repair | Nrf2 activator | BRCA1 expr up | IL2 activator
CC(C)(C)C(=O)CSc1n[nH]c(-c2ccccc2)n1 | · | · | 7.94µM* | ·
O=C(CSc1n[nH]c(-c2ccccc2)n1)c1ccccc1 | ? | 4.0% | 61.8% | -3.1
Cc1noc(C)c1S(=O)(=O)N1CCC(C(=O)N2CCC(C)CC2)CC1 | -0.9% | -0.6% | -5.7% | -2.4
CC(=O)c1sc(NC(=O)c2ccc(F)c(S(=O)(=O)N3CCOCC3)c2)nc1C | 23.1% | -0.5% | 23.8% | 0.9
COc1ccc(OC)c(CNc2ncnc3onc(-c4ccc(Cl)cc4)c23)c1 | · | 0.1% | -43.7% | ·
Cc1c(C(=O)NCc2cccnc2)oc2ccc(S(=O)(=O)N3CCCCCC3)cc12 | 18.4µM* | 0.1% | -34.1% | -2.6
C/C(=N\OCc1ccc(C#N)cc1)c1ccc(S(=O)(=O)N(C)C)cc1 | -24.5% | 3.1% | 7.08µM* | -0.3
CCOc1ccc(NC(=O)CN(C)C(=O)c2cccc3ccccc23)cc1OCC | 2.0% | -1.0% | -9.4% | -2.0
CCOC1=C2[C@H](c3ccccc3)N(S(=O)(=O)c3ccc(C)cc3)[C@H](C(C)C)[C@H]2n2c(=O)n(-c3ccccc3)c(=O)n2C1 | · | 0.2% | 4.7% | 0.8
